# In PubChem BioAssay (NCATS):
# Inconclusive results are not listed. Where a call stands in place of a potency, no number is given. The source made the active and inactive calls. Calls come from the whole dose curve; as a rule, active = well fitted curve in the direction sought with a large enough effect; inconclusive = small, poorly fitted or top-dose-only effect, or another doubt; inactive = no such curve, though single readings can be large; an effect the other way counts as inactive or inconclusive.
# Molecular target: Aldehyde dehydrogenase, mitochondrial (Homo sapiens) (UniProt P05091)
# Assay: qHTS for Inhibitors of the Aldehyde Dehydrogenase Family (ALDH2) Primary screen (AID 2061308); note: nearly all actives have a fitted effect of over 55% in size
# Settings: ALDH2 enzyme inhibition qHTS, 1536-well; series mostly up to 56 µM
row,SMILES,Potency
1,Cc1ccc(-c2cc(C(=O)Nc3ccccc3C)c3ccccc3n2)cc1C,inactive
2,Cc1nc(NCc2ccccc2)c2nc(-c3ccccc3)n(CCCN3CCCCC3C)c2n1 (configuration not stated),inactive
3,O=c1c2ccccc2nc2sc(Nc3cccc(Br)c3)nn12,inactive
4,CCN(CC)CCCn1c(-c2ccccc2)nc2c(NCc3ccccc3)nc(C)nc21,inactive
5,O=S(=O)(Nc1nc(-c2ccccc2C(F)(F)F)nc2ccccc12)c1ccc(-c2ccnc(C(F)(F)F)c2)cc1,inactive
6,O=C1CCCC2=C1C(c1ccccc1C(F)(F)F)N=C(Nc1nc3ccccc3o1)N2 (configuration not stated),inactive
7,O=C(c1ccccc1)N1CCN(c2nc(-c3cccs3)nc3ccccc23)CC1,inactive

# Molecular target: Retinaldehyde dehydrogenase 3 (Homo sapiens) (UniProt P47895)
# Assay: qHTS for Inhibitors of the Aldehyde Dehydrogenase Family (ALDH1A3) Primary screen (AID 2061315)
# Settings: ALDH inhibition qHTS; series mostly up to 56 µM
row,SMILES,Potency
1,Oc1cccc2cc(Nc3ccccc3)cnc12,inactive
2,Cc1cccc(-n2cnc3cc(C(=O)N4CC(C)CC(C)C4)ccc32)c1 (configuration not stated),inactive
3,Cc1ccc(C)c(OC2=NS(=O)(=O)c3ccccc32)c1,inactive
4,COc1ccnc(NC(=S)N2CCN(c3cc(C(F)(F)F)cc(C(F)(F)F)c3)CC2)c1,inactive
5,Cc1ccc(NS(=O)(=O)c2ccc3c(c2)NC(=O)CO3)cc1C,inactive
6,O=c1c2ccc(C(F)(F)F)cc2nc2sc(Nc3ccc4c(c3)CCC4)nn12,inactive
7,CC(C)N1CCc2c(-c3nc4ccccc4s3)csc2C1,inactive
8,Cc1ccc(S(=O)(=O)Nc2cnccc2C(=O)Nc2nc(-c3ccc(-c4ccccc4)cc3)cs2)cc1,inactive
9,O=C(C[C@H]1CC[C@@H](C(=O)Nc2ccc(S(=O)(=O)Nc3nccs3)cc2)C1)c1ccccc1,inactive
10,Fc1cccc(CSc2nc3ncc(Br)cc3[nH]2)c1,inactive
